A selection: hits, their analogues and other compounds. The true share with any hit is near 19%.
IL1B secr inh = inflammasome signaling inhibition, IL-1 beta readout | activity change, % at 57.5 µM | THP-1 LPS/ATP IL-1B secretion, AlphaLISA, 16 h; active compounds read low | actives 4.7% (n = 360,000); in the data active means activity change below about -50%; inconclusive means mostly about -30% to -49%
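Secreted IL-1B measured by AlphaLISA bead assay after 16 h compound exposure of THP-1 cells; compounds (final up to 57.5 uM) added 1 h before LPS (250 ng/mL) and ATP (1.25 mM) stimulation; lower signal means less secretion.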
ELG1 DNA repair = inhibitors of ELG1-dependent DNA repair in HEK293T cells. Potency, µM (top dose mostly 46.1 µM), without a hit: at the highest dose activity change, negative = inhibition, usual class: inhibitors. HEK293T ELG1-luciferase reporter, luminescence, 16 h; DNA damage induced by 5-fluorouridine. actives 2.3% (n = 330,000); further: potency means the concentration at half of the fitted maximal effect; nearly all actives have a fitted effect of over 55% in size
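Overnight (16 hr) co-exposure of 2,000 cells/well to 5-fluorouridine and compound at 37 °C preceded detection. Luciferase was quantified via ONE-Glo luminescence; loss of signal denotes inhibition.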
HT1080-NT tox = kills 2HG-producing HT-1080-NT fibrosarcoma cells; HT-1080-NT fibrosarcoma viability, CellTiter-Glo ATP luminescence, 48 h; Potency, µM (doses to about 46.1 µM), without a hit: at the top dose activity, negative = less viability, usual class: cytotoxic; actives 1.6% (n = 360,000);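 further: NT is the 2HG producing partner of a matched IDH1 knockdown line; potency means the concentration at half of the fitted maximal effect; 0% = DMSO-treated cells and -100% = media-only wells without cells; nearly all actives have a fitted effect of over 55% in size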
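Fibrosarcoma NT cells, 750 per well in 5% FBS RPMI, were exposed to compound for 48 hours. Viability: CellTiter-Glo luminescence.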
TDP1 cell noCPT = qHTS for Inhibitors of human tyrosyl-DNA phosphodiesterase 1 (TDP1): qHTS in cells in absence of CPT | Potency, µM (highest dose often 46.2 µM), inactives show at the highest dose activity change, negative = growth inhibition, actives largely listed as inhibitors | DT40 Tdp1-/- hTDP1 cells, no CPT, ATP luminescence, 48 h | actives 15% (n = 420,000); further: potency means the concentration at half of the fitted maximal effect; nearly all actives have a fitted effect of over 55% in size
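Seeded 400 DT40-hTDP1 cells/well (vehicle DMSO, no 20 nM CPT); pinned compounds; ≥48 hr at 37 °C; CellTiter-Glo luminescence as viability measure.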
HT1080 IDH1KD tx = toxicity to HT-1080 IDH1 knockdown cells (counter line); HT-1080 IDH1 knockdown viability, ATP luminescence, 48 h; Potency, µM (series often up to 46.1 µM), inactives show at the highest dose activity, negative = toxicity, usual class: cytotoxic; actives 2% (n = 360,000); AID 686971;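 further: potency means the concentration at half of the fitted maximal effect; 0% = DMSO wells and -100% = cell-free medium wells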
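In this qHTS, HT-1080 cells depleted of IDH1 are exposed for 48 h at 37 °C to compound titrations. Toxicity is scored from CellTiter-Glo luminescence, with DMSO as full viability and medium alone as none.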
TDP1 cell CPT = growth inhibition of DT40 Tdp1-/-;hTDP1 cells with camptothecin (screen for TDP1 inhibitors). actives 12% (n = 420,000). Potency, µM (highest dose often 46.2 µM), inactives show at the highest dose activity change, negative = growth inhibition, hits mostly inhibitors. chicken DT40 Tdp1-/-;hTDP1 cells + 20 nM CPT, ATP luminescence, 48 h; further: potency means the concentration at half of the fitted maximal effect; nearly all actives have a fitted effect of over 55% in size
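Chicken DT40 Tdp1-/- cells stably complemented with human TDP1 were seeded at 400 cells/well in medium containing 20 nM camptothecin, exposed to pin-transferred compounds, and grown at 37 °C for at least 48 hr. Viability was read as ATP luminescence.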
* = called active by the depositor; u = inconclusive; x = no result shown; [ ] = another dose, or the depositor's remark. Unless noted, the call rests on the fitted dose curve; in most records, active means well fitted curve in the direction sought with a large enough effect; inconclusive means small, poorly fitted or top-dose-only effect, or another doubt; inactive means no such curve, though single readings can be large; an effect the other way counts as inactive or inconclusive. Unless noted, on the % scale 0 is the no-effect control and ±100 the full control effect.

SMILES	IL1B secr inh	ELG1 DNA repair	HT1080-NT tox	TDP1 cell noCPT	HT1080 IDH1KD tx	TDP1 cell CPT
CCOC(=O)c1c(NS(C)(=O)=O)sc2c1CCC(C)C2 (centres undefined)	0	2%	3%	u	0%[9.24 µM]	-16%
O=C(CC1Sc2ccccc2NC1=O)NCc1ccccc1 (centres undefined)	16	-6%	8%	-1%	6%	-4%
CCCCCn1c(CN2CCN(c3cc(Cl)ccc3C)CC2)nc2c1c(=O)[nH]c(=O)n2C	u	u	13%	13µM*	0%	14µM*
C[C@@H](C(=O)Nc1ccc2ccccc2c1)[C@@H]1C[C@@]1(C)[C@@H](N)c1ccccc1	-12	x	-2%	u	-13%	u
CCOc1ccc(C2c3[nH]c4ccccc4c3CCN2C(=O)CSc2ccccc2)cc1 (centres undefined)	x	x	x	21µM*	x	u
Cc1cc2nnn(-c3nnc(-c4ccccc4)c4ccccc34)c2cc1C	9	20%	22%	u	17%	26µM*
CN1CC[C@]23c4ccccc4N[C@H]1[C@]21CCN(C)[C@H]3Nc2ccccc21	-21	1%	16%	7%	-2%	0%
CSc1ccc(-c2nc3cnccn3c2Nc2ccc3c(c2)OCO3)cc1	86	14%	u	u	u	u
COc1ccc(CCNC(=O)Cn2c(=O)n(-c3ccc(C)c(F)c3)c(=O)c3sccc32)cc1OC	4	u	11%	15µM*	8%	9.2µM*
CCOc1ccc(S(=O)(=O)Nc2cc(SCC(=O)O)c(O)c3ccccc23)cc1	94	u	23µM*	4.6µM*	23µM*	3.7µM*
CCOC(=O)NN1C(=O)c2ccccc2NC1c1ccc(OC)cc1OC (centres undefined)	10	-12%	6%	-5%	2%	0%
COCCN1C[C@@H](CO)O[C@@H](n2cnc3c(N(C)C)ncnc32)C1	-7	x	12%	0%	-1%	-3%
CCc1nnc(NC(=O)CCC(=O)N2CCN(Cc3ccc(F)cc3)CC2)s1	22	1%	10%	-4%	-4%	-26%
COC(=O)Nc1ccc(S(=O)(=O)NNC(=O)c2c(O)c3ccccc3n(C)c2=O)cc1	62	10%	-2%	-11%	0%	u
CC1=C(c2ccc(C)cc2)S(=O)(=O)NC1=NCc1ccccc1Cl	x	x	x	21µM*	x	23µM*
C=CCNc1nc(N)c(C(=C(C#N)C#N)c2ccc(Br)cc2)s1	-29	18µM*	-23%	u	u	u
CCS(=O)(=O)c1ccc(OC)c(N=Nc2ccc(O)c3ncccc23)c1	40	u	u	u	8.2µM*	u
COc1ccc(NC(=O)N2CC[C@@]3(CCCN(C(=O)c4ccc(OC)cc4)C3)C2)cc1	x	x	x	-7%	x	-11%
CCC1CCCCN1CCCNC(=O)C1CCN(Cc2nc(-c3ccc(Cl)cc3)oc2C)CC1 (centres undefined)	-90*	-11%	18µM*	2.6µM*	u	3.7µM*
O=C(N/N=C/c1cccnc1)c1cccc(Cl)c1	1	0%	15%	-12%	22%	8%
CCOC(=O)C1=c2s/c(=C\c3cccnc3)c(=O)n2C(N)=C(C(=O)OC)C1c1cccnc1 (centres undefined)	11	u	1%	15µM*	9%	23µM*
COC(=O)C1CCCCN1Cc1ccc2c(c1)CN(C1CCSCC1)CCO2 (centres undefined)	x	x	x	-26%	x	-4%[9.04 µM]
Cc1ccc(NC(=O)c2cccc(NC(=O)N3CCSc4ncccc43)c2)cc1F	x	x	x	-25%	x	-19%
Cc1cc(-c2ccc(S(=O)(=O)Nc3cccc(C)c3C)s2)on1	x	x	x	2.6µM*	x	2.9µM*

Assay outcomes: PubChem BioAssay, National Center for Advancing Translational Sciences (NCATS)
